{"source": "PubChem BioAssay AID720504", "about": "(National Center for Advancing Translational Sciences (NCATS), 2013)", "note": "The campaign covered roughly 360,000 compounds. About 10,000 (2.8%) were called active. About 4% were inconclusive and are not listed. Calls follow the shape of the dose curve; as a rule, active = well fitted inhibition curve with a large enough effect; inconclusive = small, poorly fitted or top-dose-only effect; inactive = flat fitted curve, though single readings scatter. The full list was thinned out, with actives kept by preference. % is scaled to controls: 0 for no effect and ±100 for the full control effect; potency is read from the fitted curve at half-maximal effect."}
{"target": "Serine/threonine-protein kinase PLK1 (Homo sapiens) (UniProt P53350)", "sequence (P53350 whole entry, looked up, the tested form may be a part)": "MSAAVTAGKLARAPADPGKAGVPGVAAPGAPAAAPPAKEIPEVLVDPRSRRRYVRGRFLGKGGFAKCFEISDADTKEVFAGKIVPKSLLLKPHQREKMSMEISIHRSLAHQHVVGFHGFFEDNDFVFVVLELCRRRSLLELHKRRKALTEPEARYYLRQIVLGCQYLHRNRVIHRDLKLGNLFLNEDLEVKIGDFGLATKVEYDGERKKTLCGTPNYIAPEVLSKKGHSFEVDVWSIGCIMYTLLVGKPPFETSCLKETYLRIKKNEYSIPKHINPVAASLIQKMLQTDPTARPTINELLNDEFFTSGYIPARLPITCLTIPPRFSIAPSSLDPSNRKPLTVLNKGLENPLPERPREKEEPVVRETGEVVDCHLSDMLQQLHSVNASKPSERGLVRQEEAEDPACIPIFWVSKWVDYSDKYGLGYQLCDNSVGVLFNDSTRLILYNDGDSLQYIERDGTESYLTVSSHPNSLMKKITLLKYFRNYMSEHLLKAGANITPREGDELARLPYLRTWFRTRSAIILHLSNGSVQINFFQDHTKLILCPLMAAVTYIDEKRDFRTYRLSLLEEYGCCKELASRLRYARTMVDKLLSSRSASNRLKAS", "experiment": "qHTS for Inhibitors of PLK1-PDB (polo-like kinase 1 - polo-box domain): Primary Screen; also: nearly all actives have a fitted effect of over 65% in size; as to max response, negative = inhibition: series mostly up to about 57 µM", "conditions": "Plk1 PBD binding of FITC phosphopeptide, fluorescence polarization"}
{"smiles": "O=C(COc1ccc(Br)cc1)OCC(=O)c1ccc[nH]1", "max response, negative = inhibition": "-8.67% (inactive)"}
{"smiles": "Cc1ccc(Cn2c(C)c(C(=O)NCc3ccccc3C(F)(F)F)sc2=O)cc1", "max response, negative = inhibition": "-12.2% (inactive)"}
{"smiles": "CCOc1ccccc1NC(=O)CCS(=O)(=O)c1cccc2nsnc12", "max response, negative = inhibition": "7.52% (inactive)"}
{"smiles": "O=c1[nH]n2c(-c3ccccc3)nc(O)c2c2ccccc12", "max response, negative = inhibition": "-5.86% (inactive)"}
{"smiles": "COc1cccc(-n2c(=S)sc3c(=O)n(-c4ccccc4C)c(SCC(=O)O)nc32)c1", "max response, negative = inhibition": "-8.81% (inactive)"}
{"smiles": "O=C(COc1ccc(Cl)cc1[N+](=O)[O-])N1CCCCC1", "max response, negative = inhibition": "-4.72% (inactive)"}
{"smiles": "COC(=O)[C@]12CCCCC=C1N(Cc1ccccc1)C(=O)[C@H](CC(=O)NCc1ccc(C)o1)C2", "max response, negative = inhibition": "-1.64% (inactive)"}
{"smiles": "CC(NC(=O)c1ccco1)C(=O)Nc1nc(-c2ccccn2)cs1", "note": "(configuration not stated)", "max response, negative = inhibition": "-15.6% (inactive)"}
{"smiles": "CC1CCCCC1NC(=O)COc1ccc(C#N)cc1", "note": "(configuration not stated)", "max response, negative = inhibition": "-1.85% (inactive)"}
{"smiles": "O[C@H]1C[C@H](c2ccc(Cl)cc2)N(Cc2cccs2)C[C@@H]1n1cc(C2CC2)nn1", "max response, negative = inhibition": "-4.6% (inactive)"}
{"smiles": "CCc1nc2c(OCc3ccc(C(F)(F)F)cc3)cccn2c1N(C)C(=O)CC(C)C", "max response, negative = inhibition": "0.499% (inactive)"}
{"smiles": "CCOc1c(Br)cc(/C=C2\\C(=O)N(CCC#N)N=C2C)cc1OC", "Potency": "1.06 µM (active)"}
{"smiles": "CC1CCN(C(=O)c2ccc(S(=O)(=O)Cc3cc(F)ccc3F)c([N+](=O)[O-])c2)CC1", "Potency": "15 µM (active)"}
{"smiles": "CCCS(=O)(=O)C(=C1Nc2ccccc2N1)S(=O)(=O)CCC", "max response, negative = inhibition": "-1.93% (inactive)"}
{"smiles": "CCOC(=O)C1=CCC2C(=O)N(Cc3ccccc3)C(=O)C12", "note": "(configuration not stated)", "max response, negative = inhibition": "-2.51% (inactive)"}
{"smiles": "COc1cc(Cn2c3ccc(NC(=O)CC(C)c4ccccc4)cc3c(=O)n2C)ccc1F", "note": "(configuration not stated)", "max response, negative = inhibition": "-6.73% (inactive)"}
{"smiles": "COC(=O)[C@@]12C[C@@H](CC(=O)NCCCCc3ccccc3)C(=O)N(CCc3ccc(OC)c(OC)c3)C1=CCC(C)(C)C2", "max response, negative = inhibition": "-6.86% (inactive)"}
{"smiles": "CC(=O)N=c1ncn(CC(COC(C)=O)OC(C)=O)c2nc[nH]c12", "note": "(configuration not stated)", "max response, negative = inhibition": "-2.18% (inactive)"}
{"smiles": "C=CCc1ccccc1OCC(O)CN1CCN(CCO)CC1", "note": "(configuration not stated)", "max response, negative = inhibition": "1.6% (inactive)"}
{"smiles": "Cc1nccn1-c1ccc(NC(=O)[C@H]2O[C@@H](n3cnc4c(N)ncnc43)[C@H](O)[C@@H]2O)cc1", "max response, negative = inhibition": "-3.34% (inactive)"}
{"smiles": "Oc1ccc2ccc3cccc[n+]3c2c1", "Potency": "4.74 µM (active)"}
{"smiles": "COc1ccc(NC(=O)Nc2ccc3c(c2)C(=O)N([C@H](C)CO)C[C@H](C)[C@@H](CN(C)C(=O)Nc2ccc4c(c2)OCO4)O3)cc1", "Potency": "23.8 µM (active)"}
{"smiles": "CC(C)(C)NC(=O)NC(=O)COC(=O)C1c2ccccc2Oc2ccccc21", "max response, negative = inhibition": "-13.1% (inactive)"}
{"smiles": "Cc1sc2ncn(CC(=O)NCCCC(=O)N(C)Cc3ccccc3)c(=O)c2c1C", "Potency": "26.7 µM (active)"}
{"smiles": "Cn1c(=O)[nH]c(=O)c2c1nc(N1CCN(CCO)CC1)n2CCSc1nc2ccccc2s1", "max response, negative = inhibition": "-15.4% (inactive)"}
{"smiles": "CC(C)CN1C(=O)CN(S(C)(=O)=O)CC1(C)C(=O)NCc1ccccc1", "note": "(configuration not stated)", "max response, negative = inhibition": "4.65% (inactive)"}
{"smiles": "O=C(Nc1ccc(S(=O)(=O)Nc2ccccn2)cc1)c1ccccc1", "max response, negative = inhibition": "-2.45% (inactive)"}
{"smiles": "COc1ccc(-c2c(C#N)cnc(C)c2C)c(O)c1OC", "max response, negative = inhibition": "-12.9% (inactive)"}
{"smiles": "N#CCCN(C(=S)Nc1ccc(Cl)c(Cl)c1)C1CCCCC1", "max response, negative = inhibition": "-9.12% (inactive)"}
{"smiles": "Cc1ccc2c(c1)C(c1ccccc1)N(C(=O)c1ccc(F)cc1)CC(=O)N2", "note": "(configuration not stated)", "max response, negative = inhibition": "-0.372% (inactive)"}
{"smiles": "COc1ccc(-c2nnc(-c3ccc4ccccc4c3)o2)cc1", "max response, negative = inhibition": "-4.59% (inactive)"}
{"smiles": "COc1ccc(-c2nn(-c3ccccc3)cc2/C=C2/SC(=S)N(CCCC(=O)O)C2=O)c(C)c1", "Potency": "29.9 µM (active)"}
{"smiles": "COCc1[nH]nc2c1C(C1C=CCCC1)C(C#N)=C(N)O2", "note": "(configuration not stated)", "max response, negative = inhibition": "-8.66% (inactive)"}
{"smiles": "Cc1cc(C)c2nc(-c3cccnc3)cc(C(=O)Nc3ccc(S(=O)(=O)Nc4onc(C)c4C)cc3)c2c1", "Potency": "42.3 µM (active)"}
{"smiles": "CC(=O)C1=CCC(c2ccccc2)N(S(=O)(=O)c2ccc(C)cc2)C1", "note": "(configuration not stated)", "max response, negative = inhibition": "-15.4% (inactive)"}
{"smiles": "COc1ccc2cc1Oc1ccc(cc1)C[C@H]1c3cc(c(OC)cc3CCN1C)Oc1c(O)c(OC)cc3c1[C@H](C2)N(C)CC3", "max response, negative = inhibition": "-6.01% (inactive)"}
{"smiles": "CCNCCC(=O)N1c2ccccc2Sc2ccc(NC(=O)OCC)cc21", "max response, negative = inhibition": "4.19% (inactive)"}
{"smiles": "CC(=O)Nc1ccc(-c2ccnc3c2CC(C(=O)NC(C)C)O3)cc1", "note": "(configuration not stated)", "max response, negative = inhibition": "-3.44% (inactive)"}
{"smiles": "CCc1ccc(N(CC(=O)NCc2cccnc2)S(=O)(=O)c2ccccc2)cc1", "max response, negative = inhibition": "-2.42% (inactive)"}
{"smiles": "CC(C)Oc1ccc(Cc2n[nH]c(=S)n2Cc2ccccc2)cc1Cl", "Potency": "16.8 µM (active)"}
{"smiles": "CC(C)n1c(=S)[nH]c2cc(C(F)(F)F)ccc21", "max response, negative = inhibition": "-24.5% (inactive)"}
{"smiles": "Cc1ccc(S(=O)(=O)N2[C@@H](c3ccc(Br)cc3)C(C(=O)O)=C[C@H]2CC2CCCC2)cc1", "Potency": "23.8 µM (active)"}
{"smiles": "COc1ccc(C2CC(c3cccs3)=NN2C(=O)CSc2nncs2)cc1OC", "note": "(configuration not stated)", "max response, negative = inhibition": "-11.3% (inactive)"}
{"smiles": "COc1ccc(S(=O)(=O)/N=C2\\C=C(NS(=O)(=O)c3ccccc3)C(=O)c3ccccc32)cc1", "Potency": "29.9 µM (active)"}
{"smiles": "CCCNC(=S)N1CCC(NC(=O)c2ccc(OC)cc2)CC1", "max response, negative = inhibition": "-7.7% (inactive)"}
{"smiles": "COc1ccc(-c2cc(C(=O)NC(Cc3c[nH]c4ccccc34)C(=O)O)c(C)o2)cc1OC", "note": "(configuration not stated)", "Potency": "13.4 µM (active)"}
{"smiles": "Cc1cc(/C=C2/NC(=O)NC2=O)c(C)n1-c1cccnc1", "max response, negative = inhibition": "2.71% (inactive)"}
{"smiles": "CCc1cccc(C)c1NC(=O)CSc1nnc(-c2ccco2)n1N", "max response, negative = inhibition": "-0.459% (inactive)"}
{"smiles": "COc1cc(/C=C2\\SC(=O)NC2=O)ccc1OCc1ccc(Cl)nc1", "max response, negative = inhibition": "-13.4% (inactive)"}
{"smiles": "Cc1nc2ccc(NC(=O)c3cccc(S(=O)(=O)N4CCOCC4)c3)cc2s1", "max response, negative = inhibition": "-2.09% (inactive)"}
{"smiles": "OC[C@@H]1CN(Cc2ccc(Cl)cc2)C[C@H](n2cnc3c(NCc4ccncc4)ncnc32)O1", "max response, negative = inhibition": "-6.44% (inactive)"}
{"smiles": "CNc1cncc(-c2cccc(C(=O)N3CCOCC3)c2)n1", "max response, negative = inhibition": "-3.85% (inactive)"}
{"smiles": "CC1(C(=O)NCc2ccccc2)CSCC(=O)N1CCCn1ccnc1", "note": "(configuration not stated)", "max response, negative = inhibition": "-0.172% (inactive)"}
{"smiles": "O=C(Nc1nc(-c2ccncc2)cs1)C1COc2ccccc2O1", "note": "(configuration not stated)", "Potency": "3.36 µM (active)"}
{"smiles": "CCCNC(=O)C1(C)CCCN(Cc2cccc(C(F)(F)F)c2)C1", "note": "(configuration not stated)", "max response, negative = inhibition": "-5.05% (inactive)"}
{"smiles": "CCc1nc2ccc(C(=O)N3CCN(S(=O)(=O)CC)CC3)cn2c1N(C=O)CCC(C)C", "max response, negative = inhibition": "-4.19% (inactive)"}
{"smiles": "CN1CCN(C(=O)c2ccc(-c3cc4nc(NCc5cccnc5)n(C)c(=O)c4s3)cc2)CC1", "max response, negative = inhibition": "-24.5% (inactive)"}
